High-throughput results as filed in PubChem.
TbREL1 primary = TbREL1 RNA ligase inhibitors, primary screen, biochemical, FRET fluorescence. RNA-editing ligase 1, mitochondrial (Trypanosoma brucei brucei), P86926. TbREL1 RNA ligation. inhibition, % at 9.66 µM. 0.49% of 89,000 active. AID 1117264, 2014;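 active means inhibition above the mean inhibition across all screened compounds plus 3 SD, cut at about 11% in these data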;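 further: 0% = plate median of test wells and 100% = NSC42067 control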
Target sequence (P86926 whole entry, looked up): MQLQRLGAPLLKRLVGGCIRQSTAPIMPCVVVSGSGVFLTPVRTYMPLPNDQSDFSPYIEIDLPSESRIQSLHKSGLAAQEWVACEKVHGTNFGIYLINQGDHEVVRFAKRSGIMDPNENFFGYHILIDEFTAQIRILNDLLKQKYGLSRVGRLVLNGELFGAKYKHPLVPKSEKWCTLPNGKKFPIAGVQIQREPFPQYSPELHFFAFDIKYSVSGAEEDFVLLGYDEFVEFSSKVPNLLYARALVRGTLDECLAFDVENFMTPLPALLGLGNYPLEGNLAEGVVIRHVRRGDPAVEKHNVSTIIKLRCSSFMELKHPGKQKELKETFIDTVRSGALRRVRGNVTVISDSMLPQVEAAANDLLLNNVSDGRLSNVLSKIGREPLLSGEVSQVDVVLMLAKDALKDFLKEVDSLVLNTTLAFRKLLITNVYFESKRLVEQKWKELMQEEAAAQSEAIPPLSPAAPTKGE
TbREL1 conf = TbREL1 RNA ligase inhibitors, confirmation, biochemical, FRET fluorescence, triplicate. TbREL1 RNA ligation. shares compounds with TbREL1 primary. 37% of 390 active. inhibition, % at 9.66 µM;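 active means mean inhibition across replicates above a set limit taken from the earlier primary screen, cut at about 11% in these data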;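 further: 0% = REL1 with substrate and DMSO and 100% = REL1 plus control inhibitor NSC42067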
The depositor's hits bear a star. Many of the other results were omitted from the sample, so hits are more common in it than they were.

SMILES	TbREL1 primary	others
CC1=C(C(=O)N(C)C)CC(CC(=O)NCCCN(C)C)C(=O)N1Cc1ccc(F)cc1 (centres undefined)	4
CN(C)CCCNc1ncnc2sc(-c3ccccc3)cc12	14*	TbREL1 conf=4
C#CCOCCOCCOCCNc1nc(N2CCN(C(=O)[C@H](CCCCN)n3cc([C@@H](N)CC(C)C)nn3)CC2)nc(N2CCN(C(=O)[C@H](Cc3cc4ccccc4[nH]3)n3cc([C@@H](N)CC(C)C)nn3)CC2)n1	20*	TbREL1 conf=13*
CC(Cl)C(=O)N1CCC(C(=O)NC2CCCc3ccccc32)CC1 (centres undefined)	0
O=C(NCCc1ccccc1)OCc1cn(-c2ccc(F)c(F)c2)nn1	-2
Cc1onc(-c2ccccc2)c1C(=O)N(C)CCc1ccccn1	-1
COC(=O)[C@@]12CCCCC3=C1N(CCC3)C(=O)[C@H]2CC(=O)NCCC(C)C	-5
Oc1ccc(CCc2c(F)cccc2F)c2cccnc12	-7
CN1CCC(N[C@@H](Cc2c[nH]c3ccccc23)C(=O)NCC(c2ccccc2)c2ccccc2)(C(=O)NC2CCCCC2)CC1	-1
COc1cc(CNC(=O)C2CC2)ccc1OCc1ccccc1	-1
COc1ccc(-c2c(C(=O)c3ccccc3)[nH]c(N)c2C(=O)c2c[nH]c3ccccc23)cc1OC	-5
COc1ccc(-n2c(SCC(=O)NCC3CCCO3)nnc2-c2ccncc2)cc1 (centres undefined)	-2
COC(=O)[C@H](Cc1ccc(O)cc1)NC(=O)Cn1ccc(NC(=O)OCc2ccccc2)nc1=O	0
O=C(Nc1ccc(C(O)(C(F)(F)F)C(F)(F)F)cc1)c1ccc(Cl)cc1	4
Cn1c(Cc2cccs2)nnc1SCC(=O)Nc1ccc2c(c1)OCO2	1
Cc1ccc(N(C(=O)Cc2c[nH]c3ccccc23)C(C(=O)NC2CCCCC2)c2ccco2)cc1 (centres undefined)	11*	TbREL1 conf=-2
COc1ccc(/C=N/NC(=O)c2cccnc2)cc1	1
CCC(=O)Nc1ccc(C(=O)NNC(=O)c2ccccc2)cc1	6
CC(C)c1c(Cl)c(O)c(-c2ccccc2)c(=O)n1-c1ccc(F)cc1	17*	TbREL1 conf=13*
CC(=O)NCCNC(=O)C1(C)Cc2c(-c3cccc(C(N)=O)c3)ccnc2O1 (centres undefined)	14*	TbREL1 conf=5
C#CCNC(=O)C[C@H]1C[C@@]2(C(=O)OC)C(=C[C@H](COCc3ccccc3)O[C@@H]2C)N(Cc2ccco2)C1=O	3
COC(=O)C1=C(C)N(C)C(=NCc2ccc(C(F)(F)F)cc2)NC1c1ccc(F)cc1 (centres undefined)	7
Cc1ccc(-n2c(SCc3ccc(Cl)c(Cl)c3)nnc2-c2ccc(C(C)(C)C)cc2)cc1	5
COc1ccc(C=Nn2c(-c3n[nH]c4c3CCC4)n[nH]c2=S)cc1OCc1ccccc1	-1
CC(C)C[C@H](NC1(C(=O)NC2CCCCC2)CCC1)C(=O)NCC(c1ccccc1)c1ccccc1	-1
SMILES	TbREL1 primary	others
O=C(NCC(c1ccccc1)c1ccccc1)[C@H](Cc1c[nH]c2ccccc12)NC1(C(=O)NC2CCCCC2)CCN(Cc2ccccc2)CC1	-4
COC(=O)[C@]12C[C@H](CC(=O)NCc3ccc(C)o3)C(=O)N(Cc3ccco3)C1=C[C@H](C1CCCC1)O[C@@H]2C	8
CC(C)Cc1ccc(C(C)C(N)=NCCc2ccccc2)cc1 (centres undefined)	12*	TbREL1 conf=12*
FC(F)(F)c1cccc(N2CCN(C(=S)Nc3nccc4ccccc34)CC2)c1	8
COc1cccc(NC(=O)CSc2nnc(-c3ccco3)c(-c3ccco3)n2)c1	11*	TbREL1 conf=5
O=C(NN1C(=O)CSC1=S)C(=O)NN1C(=O)CSC1=S	38*	TbREL1 conf=19*
CCOc1ccccc1CNCc1ccc(C(=O)O)cc1	1
COc1cc(/C=N/NC(=O)c2cc(-c3ccco3)nc3ccccc23)cc(OC)c1O	-3
O=C(Nc1ccc(C(=O)NN2C(=O)c3ccccc3C2=O)cc1)c1ccccc1	0
S=C(NCc1ccco1)NCc1ccco1	17*	TbREL1 conf=2
COc1ccc2c(c1)CCCN2C(=O)C1CCCN(S(=O)(=O)c2cccc3ccccc23)C1 (centres undefined)	-3
Clc1cc(Cl)cc(CNC2CCC23CCCCC3)c1 (centres undefined)	-2
COC(=O)C1=C(C)N(Cc2ccc(Cl)cc2)C(=S)NC1c1cccc(Br)c1 (centres undefined)	-3
COc1cc2c(cc1NC(=O)CSc1nnc(-c3cccnc3)n1-c1ccc(Br)cc1)oc1ccccc12	11*	TbREL1 conf=6
O=S(=O)(c1ccc(Cl)cc1)N1CCN(c2nc(C(F)(F)F)nc3ccccc23)CC1	0
COc1ccc(C(=O)OCC(=O)NC23CC4CC(CC(C4)C2)C3)c(OC)c1OC	4
Cc1nn(-c2ccccc2)c(C)c1/C=N\N1CCN(Cc2ccccc2Cl)CC1	1
COC(CNC(=O)[C@H](Cc1c[nH]c2ccccc12)NC1(C(=O)NC(c2ccccc2)c2ccccc2)CCCCC1)OC	-4
Cc1ccc(NC(=O)C2CCN(S(=O)(=O)c3ccc4[nH]c(=O)oc4c3)CC2)cc1F	-1
CCCCN1C(Nc2ccccc2)=NC[C@@H]1Cc1ccccc1	2
COC(=O)c1ccc(NC(=O)COc2ccc(N(C)S(=O)(=O)c3ccc(C)cc3)cc2)cc1	0
CS(=O)(=O)N1CCN(S(=O)(=O)c2ccccc2[N+](=O)[O-])CC1	2
COC(=O)C1=C(C)N(Cc2cccc(C(F)(F)F)c2)C(=NCc2ccc(OC)cc2)NC1c1ccccc1C(F)(F)F (centres undefined)	12*	TbREL1 conf=23*
C#CCN1C(=O)[C@]2(NCCc3c2[nH]c2ccc(OC)cc32)c2cc(F)ccc21	-2
Oc1c(Cl)cc(CN2CCOCC2)c2cccnc12	2
SMILES	TbREL1 primary	others
NS(=O)(=O)c1ccc(NC(=O)/C=C/c2ccco2)cc1	2
Nc1ccc(S(=O)(=O)O)cn1	1
COc1cc(OC)cc(-c2csc(N3CCC(C(N)=O)CC3)n2)c1	6
Cc1n[nH]c(=S)n(NC(=O)/C=C/C(=O)Nn2c(=S)[nH]nc(C)c2=O)c1=O	20*	TbREL1 conf=15*
O=S(=O)(c1cc(Cl)cc(Cl)c1)N1CCN(c2nc(-c3cccs3)nc3ccccc23)CC1	12*	TbREL1 conf=6
CCN(CC)C(=O)C1=C(C)N(Cc2ccccc2)C(=O)C(CC(=O)NCCCN(C)C)C1 (centres undefined)	3
O=C(Nc1cccc(Cl)c1)NC1CCCCC1	6
O=C(CNCc1ccccc1[N+](=O)[O-])N1CCC2(CC1)OCCO2	-3
Cc1ccc(-c2nn(-c3ccccc3)cc2/C=C/C(=O)O)o1	11*	TbREL1 conf=4
COC(=O)C1=C(C)N(Cc2ccccc2C(F)(F)F)C(=NCc2ccc(OC)cc2)NC1c1ccccc1 (centres undefined)	13*	TbREL1 conf=16*
CCCCNC(=O)C[C@H]1C[C@@]2(C(=O)OCC)CCCC3=C2N(CCC3)C1=O	-4
Cc1cccc(N2CCN(C(=O)c3cc(S(=O)(=O)N(C)C)ccc3Cl)CC2)c1C	-3
COc1ccc2c(CCN3C(=O)c4ccccc4C3=O)c(-c3c(CCN4C(=O)c5ccccc5C4=O)c4ccccc4n3C(=O)OC(C)(C)C)[nH]c2c1	4
COc1ccc(-c2noc(C3CCCN(C(=O)Nc4ccc5c(c4)OCO5)C3)n2)cc1 (centres undefined)	4
COC(=O)c1cc(NC(=O)C(C)c2ccc(CC(C)C)cc2)ccc1O (centres undefined)	1
S=C(NCc1ccccc1)NCc1ccco1	-1
Cc1ccc(-n2c3c(c(O)c(-c4ccccc4)c2=O)C(=O)CC(C)(C)C3)cc1	-1
COc1ccc(C(C)=O)cc1CC1(C)C(=O)Nc2ccc(-c3cccc(C(F)(F)F)c3)cc21 (centres undefined)	2
O=C(N/N=C/c1ccc(OC(=O)c2cccc(Br)c2)cc1)c1cccnc1	0
Clc1ccc(-n2c(Cc3cccs3)nnc2SC/C=C/c2ccccc2)cc1	1
O=C(NC1CCCCN(Cc2cccc(Cl)c2)C1=O)c1c(F)cccc1F (centres undefined)	-3
Cc1ccc(-c2cc(-c3nnc(SCC(=O)NC4CCCCC4)n3N)[nH]n2)cc1	2
